Records with an inconclusive call do not appear. Active and inactive are the calls of the source. Unless noted, the call rests on the fitted dose curve.
Tests used:
[1] = qHTS for Inhibitors of the Functional Ribonucleoprotein Complex (vRNP) of Lassa (LASV) Arenavirus: LASV Primary Screen - GLuc reporter signal (AID 1347082; calls by dose curve; tested in HEK293 reporter line; further: nearly all actives have a fitted effect of over 60% in size)
[2] = qHTS for Inhibitors of the Functional Ribonucleoprotein Complex (vRNP) of Lassa (LASV) Arenavirus: Viability assay - alamar blue signal for LASV Primary Screen (AID 1347083; calls by dose curve; tested in HEK293 reporter line; further: nearly all actives have a fitted effect of over 80% in size)
[3] = qHTS for Inhibitors of the Functional Ribonucleoprotein Complex (vRNP) of Lymphocytic Choriomeningitis Arenaviruses (LCMV): Viability assay - alamar blue signal for LCMV Primary Screen (AID 1347085; calls by dose curve; tested in HEK293 reporter line; further: nearly all actives have a fitted effect of over 80% in size)
[4] = biological target: Nucleoprotein (Lymphocytic choriomeningitis virus (strain Armstrong)) (UniProt P09992); experiment: qHTS for Inhibitors of the Functional Ribonucleoprotein Complex (vRNP) of Lymphocytic Choriomeningitis Arenaviruses (LCMV): LCMV Primary Screen - GLuc reporter signal (AID 1347086); further: nearly all actives have a fitted effect of over 70% in size

Measured: Potency
Further: series mostly up to about 57 µM.

Nucleoprotein (Lymphocytic choriomeningitis virus (strain Armstrong)), sequence (P09992 whole entry, looked up): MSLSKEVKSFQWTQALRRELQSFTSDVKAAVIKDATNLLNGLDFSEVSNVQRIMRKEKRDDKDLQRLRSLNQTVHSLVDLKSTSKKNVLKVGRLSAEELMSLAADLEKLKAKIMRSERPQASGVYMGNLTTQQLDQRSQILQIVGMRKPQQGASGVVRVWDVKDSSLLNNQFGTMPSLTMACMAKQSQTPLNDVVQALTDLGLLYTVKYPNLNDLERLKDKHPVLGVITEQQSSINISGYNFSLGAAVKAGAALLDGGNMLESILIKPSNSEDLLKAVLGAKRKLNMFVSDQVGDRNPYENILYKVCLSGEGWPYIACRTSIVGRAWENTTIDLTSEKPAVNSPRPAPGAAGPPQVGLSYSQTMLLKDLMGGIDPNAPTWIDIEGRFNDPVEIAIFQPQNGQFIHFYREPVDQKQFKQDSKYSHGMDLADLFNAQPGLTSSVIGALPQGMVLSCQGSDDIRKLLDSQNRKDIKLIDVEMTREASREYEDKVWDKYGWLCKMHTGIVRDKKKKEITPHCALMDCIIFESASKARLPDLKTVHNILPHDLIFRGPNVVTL

CCCCCCCN(CC)CCCC(O)c1ccc(NS(C)(=O)=O)cc1 (stereo not given)
inactive: all assays above

CC(=O)Nc1ccc(OCC(O)CNC(C)C)cc1 (stereo not given)
inactive: all assays above

CN=C(N)NC(=O)Nc1c(C)cccc1C
inactive: all assays above

CC(=O)Nc1ccccc1
inactive: all assays above

Cc1c(C)c2c(c(C)c1O)CCC(C)(COc1ccc(CC3SC(=O)NC3=O)cc1)O2 (stereo not given)
inactive: all assays above

COc1cc2c3cc1Oc1cc(ccc1O)C[C@@H]1c4c(cc(OC)c(O)c4Oc4ccc(cc4)C[C@@H]3N(C)CC2)CC[N+]1(C)C
inactive: all assays above

CC(C)COC(=O)c1ccc(N)cc1
inactive: all assays above

CCC[C@@H]1C[C@@H](C(=O)N[C@@H]([C@H]2O[C@H](SC)[C@H](O)[C@@H](O)[C@H]2O)[C@@H](C)O)N(C)C1
inactive: all assays above

CN1C(C(=O)Nc2ccccn2)=C(O)c2ccccc2S1(=O)=O
inactive: all assays above

O=C(O)[C@@H]1CSCN1
inactive: all assays above

CC(=O)N(CC(O)CO)c1c(I)c(C(=O)NCC(O)CO)c(I)c(C(=O)NCC(O)CO)c1I (stereo not given)
inactive: all assays above

CC(C)(CO)[C@@H](O)C(=O)NCCCO
inactive: all assays above

O=[N+]([O-])c1ccc(/C=N\O)o1
inactive: all assays above

Cc1cc(O)cc(C)c1Cl
inactive: all assays above

N#CSCC(=O)O
inactive: all assays above

O=C(O)CNC(=O)c1ccccc1
inactive: all assays above

COc1ccccc1OCC1CNC(=O)O1 (stereo not given)
inactive: all assays above

Oc1ccc(Cl)c2cccnc12
inactive: all assays above

CC1(C)OC[C@@H]2O[C@@]3(C(=O)O)OC(C)(C)O[C@H]3[C@@H]2O1
inactive: all assays above

CC(=O)N/N=C/c1ccc([N+](=O)[O-])o1
inactive: all assays above

Nc1ncnc2c1ncn2[C@@H]1O[C@H](COP(=O)(O)O)[C@@H](O)[C@H]1O
inactive: all assays above

O=C(OCc1ccccc1)c1ccccc1
inactive: all assays above

Nc1ncnc(Nc2ccccc2)n1
inactive: all assays above

COc1ccc(C2C(=O)c3ccccc3C2=O)cc1
inactive: all assays above

COC(=O)c1cc(Cl)ccc1OC
inactive: all assays above

CN(C)CCN(Cc1ccsc1)c1ccccn1
inactive: all assays above

CCCCCC(C)N (stereo not given)
inactive: all assays above

O=C(O)c1cc(=O)[nH]c(=O)[nH]1
inactive: all assays above

COc1nccnc1NS(=O)(=O)c1ccc(N)cc1
inactive: all assays above

CCOC(=O)c1ccc(O)c(O)c1
inactive: all assays above

C[C@@H]1C[C@H]2[C@@H]3C[C@H](F)C4=CC(=O)C=C[C@]4(C)[C@@]3(F)[C@@H](O)C[C@]2(C)[C@@]1(O)C(=O)CO
inactive: all assays above

CC(=O)NCCCCCC(=O)O
inactive: all assays above

C/C(=N\O)c1ccc(OCC(=O)N2CCCCC2)cc1
inactive: all assays above

C#C[C@]1(O)CC[C@H]2[C@@H]3CCC4=CC(=O)CC[C@@H]4[C@H]3CC[C@@]21CC
inactive: all assays above

NCCCCCC(=O)O
inactive: all assays above

N[C@@H](CCC(=O)N[C@@H](CS)C(=O)NCC(=O)O)C(=O)O
inactive: all assays above

O=C1CC2(CCCC2)CC(=O)N1
inactive: all assays above

CC[C@H]1OC(=O)[C@H](C)[C@@H](O[C@H]2C[C@@](C)(OC)[C@@H](O)[C@H](C)O2)[C@H](C)[C@@H](O[C@@H]2O[C@H](C)C[C@H](N(C)C)[C@@H]2O)[C@](C)(O)C[C@@H](C)CN(C)[C@H](C)[C@@H](O)[C@]1(C)O
inactive: all assays above

Nc1ccc(S(=O)(=O)NC(=O)c2ccccc2)cc1
inactive: all assays above

O=C(OCC1(COC(=O)c2cccnc2)CCCC(COC(=O)c2cccnc2)(COC(=O)c2cccnc2)C1O)c1cccnc1
inactive: all assays above

Reference: PubChem BioAssay (NCATS)
